# Source: PubChem
# A selection: hits, their analogues and other compounds. The true share with any hit is near 0.83%.
# SRC1 inh: SRC1 coactivator transcriptional activity inhibitors, primary screen, cell-based, luminescence; hit rate 0.12% among 360,000; Nuclear receptor coactivator 1 (Homo sapiens), Q15788; HEK293 GAL4-SRC1 luciferase reporter; inhibition, % at 3.6 µM; AID 588354, 2011;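 active = inhibition above the campaign mean plus 3 SD, with each screening campaign given its own cutoff, cut at about 60% in these data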;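 note: 0% = DMSO treated cells and 100% = gossypol at 36 µM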
# NR5A2 inv ag: LRH-1 (NR5A2) inverse agonists, primary screen, cell-based, luminescence, HEK293T, StAR-luciferase reporter | LRH-1 transfected, 24 h | Nuclear receptor subfamily 5 group A member 2 (Homo sapiens), O00482 | inhibition, % at 3.6 µM | AID 602396, 2012 | hit rate 0.13% among 360,000;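 active = inhibition above the mean inhibition of all tested compounds plus 3 SD, cut at about 73% in these data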;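 note: 0% = DMSO wells and 100% = reporter-only cells lacking LRH-1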
# NCOA2 inhibitor: inhibition of GAL4-SRC2 driven luciferase reporter, primary screen, SRC2 inhibitor project, cell-based, luminescence | Nuclear receptor coactivator 2 (Homo sapiens), Q15596 | HEK293 GAL4-SRC2 luciferase reporter | inhibition, % at 9 µM | hit rate 0.17% among 370,000 | AID 651957, 2012;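 active = inhibition above the mean inhibition of all tested compounds plus 3 SD, set per campaign, cut at about 52% in these data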;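 note: 0% = DMSO treated cells and 100% = cells given Gossypol at 36 µM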
# NCOA3 inh: SRC3 coactivator transcriptional activity inhibitors, primary screen, cell-based, luminescence. inhibition, % at 3.6 µM. hit rate 0.17% among 360,000. AID 588352, 2011. Nuclear receptor coactivator 3 (Homo sapiens), Q9Y6Q9. HEK293 GAL4-SRC3 luciferase reporter;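 active = inhibition above a per-campaign cutoff, the mean of all compounds plus 3 SD, cut at about 60% in these data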;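 note: 0% = DMSO-treated cells and 100% = gossypol-treated cells at 36 µM; higher means less SRC3-driven luciferase light from the GAL4 reporter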
# Gli-Sufu antag: Gli-Sufu pathway antagonists, primary screen, luciferase luminescence, Sufu-KO-LIGHT cells, uHTS. Sufu-KO-LIGHT fibroblasts, Gli luciferase reporter luminescence. inhibition, % at 5 µM. hit rate 0.74% among 340,000. AID 588413, 2011;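 active = inhibition above about 55%, limit read from the data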;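 note: 0% = DMSO-treated cells and 100% = wells with medium but no cells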
# Gli antag conf: Gli-SUFU pathway antagonists, confirmation, single concentration, luciferase luminescence, Sufu-KO-LIGHT cells | Gli luciferase reporter | AID 602428, 2012 | shares compounds with Gli-Sufu antag | inhibition, % at 5 µM | hit rate 40% among 2,500;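 active = mean inhibition at 5 µM reaching about 45%, limit read from the data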;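 note: plate controls were DMSO-treated cells for no effect and wells lacking cells for full effect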
# Gli cytotox: cytotoxicity in Sufu-KO-LIGHT cells, confirmation, cytotoxicity control for Gli-SUFU antagonist project, cell-based, ATP luminescence, single concentration | shares compounds with Gli-Sufu antag | cytotoxicity, % at 5 µM | hit rate 32% among 2,500 | AID 651994, 2013;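 active = mean cytotoxicity at 5 µM above about 25%, limit read from the data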;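 note: cells exposed to compound overnight for roughly 16 to 18 hours; plate controls were DMSO wells with cells for no effect and medium without cells for full effect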
# Wnt3a counter: Wnt3a reporter signal inhibition, confirmation, counter-screen for Gli-SUFU antagonist project, Wnt-LIGHT cells, luminescence, single concentration; shares compounds with Gli-Sufu antag; Wnt3a-driven luciferase reporter; inhibition, % at 6.25 µM; hit rate 20% among 2,500;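 active = mean inhibition above about 25%, limit read from the data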
# * marks the source's active call; other numbers are inactive results; x = not tested or not shown.
SMILES,SRC1 inh,NR5A2 inv ag,NCOA2 inhibitor,NCOA3 inh,Gli-Sufu antag,Gli antag conf,Gli cytotox,Wnt3a counter
C#CC[N+](C)(C)CCCCCCCCCCCC,39,53,31,59,84*,81*,28*,22
CN1CCN(C(=O)c2ccc(N3CCCC3=O)cc2)CC1,-18,1,17,-9,60*,20,-3,-9
CS(=O)(=O)c1ccc(C(=O)OCC(=O)NC(=O)C2CCCCC2)cc1[N+](=O)[O-],-2,0,-4,1,65*,14,3,9
COc1ccc(C(C(=O)N(C)C2CCCC2)N(Cc2ccc(F)cc2)C(=O)c2cc(C)on2)cc1OC (stereo not drawn),x,x,-44,x,x,x,x,x
Cc1ccc(CC2SC(=Nc3ccccc3)N(c3ccccc3)C2=O)cc1 (stereo not drawn),4,9,-1,12,58*,19,9,-13
COC(=O)Nc1ccc(S(=O)(=O)N2CCCCC2C(=O)NCc2ccco2)cc1 (stereo not drawn),-12,20,-13,-11,8,x,x,x
COc1ccc(/C=C/c2cccc[n+]2C)c(O)c1,-20,-2,7,-8,34,x,x,x
Cc1cc(C([O-])=C(C(=S)Nc2ccc(F)cc2)[n+]2ccccc2)c(C)n1-c1ccc(F)cc1,-40,-31,-29,-35,5,x,x,x
O=C(CSc1ncnc2sc3c(c12)CCCC3)Nc1ccc(Oc2ccccc2)cc1,x,x,4,x,x,x,x,x
NC(=O)CC(NC(=O)c1ccccc1)c1ccc(N2CCCCCC2)c([N+](=O)[O-])c1 (stereo not drawn),1,5,4,10,56*,36,21,-44
CC(=O)Nc1cccc(C(=O)OCc2ccc([N+](=O)[O-])cc2)c1,-3,6,-3,6,63*,20,19,-70
CN(C)c1ccc(/C=N/NC(=O)C[n+]2ccccc2)cc1,-36,20,-29,12,53,10,6,-14
COC(=O)C1CN(Cc2ccccc2)CCS(=O)(=O)N1Cc1cn(Cc2ccc(C)cc2)nn1 (stereo not drawn),x,x,24,x,x,x,x,x
COC(=O)[C@]12C[C@H](CC(=O)NCc3cccc4ccccc34)C(=O)N(CCC3=CCCCC3)C1=C[C@H](C(C)C)O[C@@H]2C1CC1,x,x,-13,x,x,x,x,x
CC(=O)N1CCC(C(=O)N2CCN(S(=O)(=O)c3ccc(Cl)s3)CC2)CC1,7,3,-1,23,97*,15,22,11
CCNC(=S)N(CCc1cccc(C)c1)Cc1cc2cc(OC)c(OC)cc2[nH]c1=O,5,1,-46,20,52,14,25,-22
O=C(CSc1nc2sc3c(c2c(=O)n1-c1ccc(Cl)cc1)CCC3)Nc1ccc(C(=O)O)cc1,x,x,-16,x,x,x,x,x
CCNc1nc(OC)nc(N(OC)S(=O)(=O)c2ccc(C)cc2)n1,-16,-5,-42,-5,53,24,5,-22
CCn1c(C)[n+](Cc2ccccc2)c2ccc(Cl)cc21,14,-2,11,6,27,x,x,x
Cc1cc(C(=O)OCCCN(C)C2CN(Cc3cn(Cc4ccccc4C(F)(F)F)nn3)S(=O)(=O)C2)no1 (stereo not drawn),x,x,-12,x,x,x,x,x
COC(=O)c1cc(C(=O)N2CCN(c3ccccc3OC)CC2)cc([N+](=O)[O-])c1,-7,8,-7,0,51,39,50*,-37
COc1ccc(OC)c(CN2C(=O)CCCCC2(C)c2nnnn2C2CCCC2)c1 (stereo not drawn),x,x,3,x,x,x,x,x
COc1ccc(S(=O)(=O)NCc2cccnc2)cc1Br,-3,10,23,14,59*,43,24,11
COc1ccccc1-n1c(=O)c2c3c(sc2n2c(SC)nnc12)CCC3,4,-14,6,11,52,15,-4,17
